Assay outcomes (PubChem BioAssay)
This is a sample that favours compounds with a hit; in the whole collection about 1.9% have one here.
HTT ATP protect – cytoprotection in Huntington HTT-Q103 PC12 cell model. 230,000 compounds, 0.14% hits. Potency, µM (doses to about 56.4 µM), without a hit: cytoprotection (ATP increase), hits mostly activators. PC12 HTT-Q103 induced, cytoprotection, ATP luminescence, 40 h. AID 1471; also: % of control where 0% means no effect; nearly all actives have a fitted effect of over 45% in size
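ATP quantification (ATPlite) reports survival of PC12 cells in which tebufenozide, 100 nM final, switches on Htt exon 1 with 103 glutamines linked to GFP; compounds are titrated.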
IMPase Li cell – cell-permeable IMPase inhibitors with lithium potentiation; CHO-M1 cells, IP1 TR-FRET (IP-One), carbachol + lithium; 210,000 compounds, 0.35% hits; AID 1457; Potency, µM (top dose mostly 59.4 µM), without a hit: top-dose activity, negative = IMPase inhibition, usual class: inhibitors;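 also: IP1 builds up when IMPase is blocked and the TR-FRET signal falls; plate controls were basal vehicle for no effect and high inhibitor control for full effect; nearly all actives have a fitted effect of over 50% in size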
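CHO-M1, 2000 cells/well, 16–30 h culture; cpd + low Li+, 30 min 37C; lysis with d2-IP1/Eu-anti-IP1 Ab, 10 min RT; TR-FRET 665/620 ratio and 620 channel; AC50 via Hill.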
NPSR antag – blocks cAMP signaling of the human neuropeptide S receptor; CHO-NPSR cells, cAMP TR-FRET, antagonist mode; AID 1461; Q6W5P4; 220,000 compounds, 1% hits; Potency, µM (top dose mostly 38.3 µM), without a hit: at the top dose activity change, negative = inhibition, hits mostly inhibitors; also: % is scaled to controls: 0 for no effect and ±100 for the full control effect; nearly all actives have a fitted effect of over 50% in size
Target sequence (Q6W5P4 whole entry, looked up): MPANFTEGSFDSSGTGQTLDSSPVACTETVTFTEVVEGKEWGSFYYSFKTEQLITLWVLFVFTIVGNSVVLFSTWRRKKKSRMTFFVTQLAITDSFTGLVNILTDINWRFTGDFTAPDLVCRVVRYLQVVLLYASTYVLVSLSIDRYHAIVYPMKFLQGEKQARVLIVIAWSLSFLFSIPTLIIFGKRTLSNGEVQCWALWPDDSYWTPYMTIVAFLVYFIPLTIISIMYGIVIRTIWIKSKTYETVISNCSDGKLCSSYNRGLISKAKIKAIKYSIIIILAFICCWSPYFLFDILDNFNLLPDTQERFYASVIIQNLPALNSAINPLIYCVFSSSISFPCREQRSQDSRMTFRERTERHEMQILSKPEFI
HTT aggregate – inhibitors of mutant huntingtin aggregate formation in PC12 cells | PC12 HttQ103-GFP aggregates, Acumen cytometry, 40 h | Potency, µM (titrated, usually from 46.1 µM), inactives show at the highest dose activity change, negative = inhibition, usual class: inhibitors | 220,000 compounds, 1.1% hits | AID 1688; also: % is scaled to controls: 0 for no effect and ±100 for the full control effect; nearly all actives have a fitted effect of over 60% in size
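Ecdysone-promoter PC12 model expressing HTT exon 1 Q103 fused to GFP, induced by tebufenozide at 100 nM final. Compounds titrated; aggregates sized 1–25 µm scored on a 488 nm laser cytometer.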
ERK EGF block – EGF-driven ERK pathway inhibition; HEK293-V1b, EGF-stimulated phospho-ERK AlphaScreen; 130,000 compounds, 0.41% hits; Potency, µM (doses to about 11.5 µM), for the others: at the top dose activity change, negative = inhibition, actives largely listed as inhibitors;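 also: plate controls were stimulated vehicle wells for no effect and unstimulated vehicle basal for full effect; nearly all actives have a fitted effect of over 55% in size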
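In this qHTS, HEK293 cells with stable type-1 vasopressin (V1b) receptor were exposed to compound at 37C for 30 min, stimulated 5 min with EGF at 25 nM, lysed, and probed for phospho-ERK by AlphaScreen.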
* marks the source's active call; other numbers are inactive results; u = inconclusive; x = no result shown; [ ] = dose if it differs, or a comment. Calls follow the shape of the dose curve; as a rule, active = well fitted curve in the direction sought with a large enough effect; inconclusive = small, poorly fitted or top-dose-only effect, or another doubt; inactive = no such curve, though single readings can be large; an effect the other way counts as inactive or inconclusive. Potency is read from the fitted curve at half-maximal effect.

SMILES	HTT ATP protect	IMPase Li cell	NPSR antag	HTT aggregate	ERK EGF block
Cc1nc2ccccc2n1C(=O)c1ccccc1[N+](=O)[O-]	x	-8%	9%[46.1 µM]	0.14µM*	1%
COc1ccc2c(c1)C(=O)[C@H](OC(=O)Nc1cc(OC)c(OC)c(OC)c1)[C@@H](c1ccc(OC)c(Br)c1)O2	-17%	-13%	x	x	3%
O=C(N[C@@H](Cc1ccccc1)C(=O)OCc1ccccc1)c1nc[nH]c1C(=O)NC(c1ccccc1)c1ccccc1	8%[10 µM]	-1%	16%	17%[9.22 µM]	40µM*
CC1(C)CC(N2CCN(c3ccccc3)CC2)=CC(=[N+]2CCCC2)C1	-36%[10 µM]	x	-4%[46.1 µM]	4µM*	x
O=C1C=CC2=C3c4cc(O)c(O)cc4C[C@@]3(O)COC2=C1O	-13%	x	x	x	x
COc1ccc(-c2cc(C(F)F)n3ncc(C(=O)Nc4c(C)n(C)n(-c5ccccc5)c4=O)c3n2)cc1	19%[10 µM]	20%	18%	20%[9.22 µM]	6%
O=C(COC(=O)CCc1nc2ccccc2n1-c1ccccc1)Nc1ccc(N2CCCCC2)cc1	3.2µM*	x	u	-1%	x
COc1ccc(NC(=O)c2sc(SCc3ccccc3)nc2N)cc1	2%[10 µM]	10%	-30%[46.1 µM]	25µM*	x
Cc1cccc(C(=O)Nc2cc(OCc3cccc(F)c3)c(Cl)cc2Cl)c1	27%[10 µM]	20%[38.3 µM]	-4%[46.1 µM]	-16%	x
CCCCCSc1nnc(-c2ccccc2NC(C)=O)c(=O)[nH]1	2.8µM*	-7%	-3%	7%	-3%[57.5 µM]
CCOC(=O)c1ccc(NC(=O)c2ccccc2[N+](=O)[O-])cc1	x	-1%	-17%	11%	5%
O=C(NC(c1ccccc1)c1ccccn1)c1cccc([N+](=O)[O-])c1 (centres undefined)	-15%	7%	-25%	6%	11%
O=S(=O)(O)c1cccc(N=Nc2c(O)ccc3ccccc23)c1	8%[10 µM]	x	-2%	-8%[9.22 µM]	u
NC(=S)c1ccc[n+]([C@@H]2O[C@@H](COP(=O)([O-])OP(=O)(O)OC[C@@H]3O[C@@H](n4cnc5c(N)ncnc54)[C@@H](OP(=O)(O)O)[C@H]3O)[C@@H](O)[C@H]2O)c1	6%[1.9 µM]	x	x	x	x
C[C@@H]1OC(OC2CC[C@@]3(C)C(CC[C@@]4(C)C3CC=C3C5CC(C)(C)CC[C@]5(C(=O)OC5OCC(O)[C@@H](O)[C@@H]5OC5O[C@@H](C)[C@H](O[C@H]6OC(CO)C(O)C(O)C6O)C(O)C5O)C(O)C[C@@]34C)C2(C)C)C(O)C(O)[C@H]1OC1OCC(O)C(O)[C@H]1O (some centres undefined)	x	23%	x	x	14µM*
CC(=O)c1cccc(NC(=O)Nc2cccnc2)c1	10%[0.074 µM]	3%	-7%[46.1 µM]	7.9µM*	8%
O=C(O)c1ccc(NC2=C/C(=N/S(=O)(=O)c3ccccc3)c3ccccc3C2=O)cc1	-180%	24%	u	16µM*	u
CCc1c(C)c2cc(Cl)c(O)c(CN(C)C)c2oc1=O	-8%[0.074 µM]	u	1%[46.1 µM]	3.2µM*	x
CCC1=C2CC[C@H]3C(=O)N(c4ccccc4)C(=O)[C@H]3[C@H]2[C@@]2(Cc3ccccc3)C(=NCc3ccccc3)OC(=O)N2C1=O	2%	-4%	x	x	-7%
NC1=NC[C@H](CC2CCCCC2)N1CCc1cc(C(F)(F)F)cc(C(F)(F)F)c1	-10%[10 µM]	x	10µM*	-5%[9.22 µM]	-7%[57.5 µM]
Nc1ncnc2c1nc(Br)n2[C@@H]1O[C@H]2COP(=O)(O)O[C@@H]2[C@H]1O	-26%[1.9 µM]	x	x	x	x
Cc1cc(C(=O)N2CCN(c3ccc(C(F)(F)F)cn3)CC2)c(C)o1	27%[10 µM]	x	23%	-15%[9.22 µM]	4%[57.5 µM]
COC(CNC(=O)c1cccnc1)OC	27%[10 µM]	6%	-11%	14%[9.22 µM]	1%
O=C1/C(=C/c2ccncc2)CCC/C1=C\c1ccncc1	u	5%	-59%	u	22µM*
O=c1c2[nH]c3ccccc3c2ncn1CCCn1ccnc1	-7%[0.074 µM]	15%[38.3 µM]	-5%[46.1 µM]	-1%	x
SMILES	HTT ATP protect	IMPase Li cell	NPSR antag	HTT aggregate	ERK EGF block
COC(=O)N/N=C(\C)c1ccc(OC(F)F)cc1	-30%	-5%	21%	8%	3%
CCOc1cnn(-c2cc(Oc3ccc(C)cc3)ncn2)c(=O)c1Cl	-1%[10 µM]	9%[38.3 µM]	-13%[46.1 µM]	4%	x
CC(=O)[C@H]1[C@H](C#N)CC2C3CC=C4C[C@@H](O)CCC4(C)C3CCC21C (some centres undefined)	x	16%	x	x	x
COc1ccc(C2Nc3ccc4ccccc4c3-c3c2c(=O)oc2ccccc32)cc1 (centres undefined)	-63%	-29%[38.3 µM]	7.9µM*	28%	x
COc1ccc(-c2cccc(C3CC=CC4C3C(=O)N(Cc3ccccc3)C4c3ccc4ccccc4c3)c2)cc1 (centres undefined)	-51%[10 µM]	x	-29%	-40%[9.22 µM]	7%[57.5 µM]
O=C(COC(=O)c1ccc2c(=O)n3c(nc2c1)CCC3)NC1CCS(=O)(=O)C1 (centres undefined)	-24%	2%	19%	0.0063µM*	-5%
